Format in all cases: functional
For assay [1], the system named is Plasmodium falciparum. The assay is described as follows: GSK_TCMDC: Inhibition of Plasmodium falciparum 3D7 in whole red blood cells, using parasite LDH activity as an index of growth. Test compounds present at 2uM.
Assay [2] has as its system Plasmodium falciparum. The assay is described as follows: GSK_TCMDC: Inhibition of Plasmodium falciparum Dd2 in whole red blood cells, using parasite LDH activity as an index of growth. Test compounds present at 2uM.
Assay [3] relates to HepG2. Briefly: GSK_TCMDC: Percent inhibition of human HepG2 cell line. Test compounds present at 10uM.

Broadly, the Inhibition is the relative decrease from the control value, in per cent. Read a high Inhibition as strong suppression. As to `N#Cc1cc([N+](=O)[O-])ccc1-n1nc(-c2cccc(Cl)c2)n(CC2CCCO2)c1=S` (stereo not given), the Inhibition in assay [1] is 91%; in assay [2], 89%; in assay [3], 0%.
The corresponding values for `O=C(Nc1ccc(-c2cccc(-c3nc4cc(F)ccc4[nH]3)c2)cc1)Nc1ccsc1` are 100%, 51% and 34%.
The corresponding values for `CCCC(C)Nc1nc(C)cc(N[C@@H](CC(C)C)C(=O)NCc2cccc(F)c2)n1.O=C(O)C(F)(F)F` (stereo not given in full) are 96%, 63% and 1%.
On the same counts, the results for `COc1cc(Cc2c(C)nc3nc(N)nc(N)c3c2C)c(Br)c(OC)c1OC.Cl` are 93%, 0% and 44%.
`CCNc1cc(C(=O)N[C@@H](Cc2ccccc2)[C@H](O)CNCCc2cccc(C(F)(F)F)c2)cc(N2CCCC2=O)c1.O=CO`: the Inhibition was found to be 96% in assay [1], 93% in assay [2] and 7% in assay [3].
The corresponding values for `Cc1nc(-c2ccccc2)nc(N2CCN(C(=O)c3ccco3)CC2)c1Cc1ccccc1F` are 95%, 86% and 7%.
The corresponding values for `CN1CCN(CCCN(Cc2ccc(-c3cccc(CNCc4ccc5c(c4)OCO5)c3)cc2)C(=O)NC2CCCCC2)CC1.O=C(O)C(F)(F)F` are 95%, 92% and 31%.
Regarding `COc1ccc(CCCN2C(=O)C(c3ccccc3)(c3ccccc3)N=C2N)cc1.O=C(O)C(F)(F)F`, the Inhibition in assay [1] was 94%; in assay [2] it was 76%; in assay [3], 21%.
On the same counts, the results for `CC(C)CC(=O)N(Cc1ccc(-c2ccc(CNC3Cc4ccccc4C3)cc2)cc1)C1CCNCC1.O=C(O)C(F)(F)F` are 85%, 65% and 20%.
The corresponding values for `CN(C)CCOc1cc(NC(=O)Nc2ccc(-c3ccccc3)cc2Cl)ccc1I` are 100%, 93% and 25%.
On the same counts, the results for `O=C(O)C(F)(F)F.c1cc(CN2CCC(CCN3CCCCC3)CC2)cc(-c2csc(-c3nc4ccccc4[nH]3)c2)c1` are 99%, 99% and 89%.
In the case of `O=C(O)C(F)(F)F.c1cc(-c2ccc(CN3CCCC3)cc2)cc(-c2nc3ccccc3[nH]2)c1`, the Inhibition in assay [1] came to 100%; in assay [2], 52%; in assay [3], 25%.
On the same counts, the results for `Cc1cccc2nc(-c3cccc(-c4ccc(NC(=O)C5CCN(C)CC5)cc4)c3)[nH]c12` are 100%, 100% and 16%.
`CC(C)c1cc(C(=O)N[C@@H](Cc2ccccc2)[C@H](O)CNC2CCCCC2)cc(N2CCCC2=O)c1`: the Inhibition in assay [1] is on record as 100%; in assay [2] it was 98%; in assay [3], 0%.
On the same counts, the results for `Br.Cc1ccc(OCCCCON2C(=N)N=C(N)NC2(C)C)cc1C` are 94%, 97% and 61%.
The corresponding values for `Cc1cc(C=C2SC(=Nc3ccccc3)N(C3CCCC3)C2=O)c(C)n1-c1ccc(Cl)cc1` are 100%, 70% and 0%.
On to `O=C(Nc1ccc(C(F)(F)F)cc1)NC1CCN(CCCCCNC(=O)C2CC2c2ccc(Cl)c(Cl)c2)CC1` (stereo not given), for which the Inhibition in assay [1] worked out at 100%; in assay [2], 45%; in assay [3], 41%.
The corresponding values for `Nc1nccc2ccc(-c3ccnc(NCc4cccnc4)n3)cc12` are 100%, 95% and 11%.
Consider `CCC1(c2ccccc2)N=C(N)N(CCCc2ccccc2)C1=O` (stereo not given), for which the Inhibition in assay [1] amounted to 90%; in assay [2] it was 96%; in assay [3], 17%.
On to `CN1CCN(c2cc(NC(=O)c3ccc(-c4ccc(Cl)cc4)cc3)ccc2Cl)CC1`, for which the Inhibition is reported as 99% in assay [1], 33% in assay [2] and 30% in assay [3].

The record behind these values is ChEMBL document CHEMBL1157539, “Thousands of chemical starting points for antimalarial lead identification” (Nature, 2010).
